ChEMBL document CHEMBL1961873, “Compounds: GSK PKIS; Assays: Nanosyn kinase panel” (2012)

Key:
[1] = target: Sphingosine kinase 1 (Homo sapiens) (UniProt Q9NYA1); settings: at 1 µM;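 further: mean SPHK1 inhibition value reported from the GSK PKIS kinase panel screen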
[2] = target: T1, Sphingosine kinase 2 (Homo sapiens) (UniProt Q9NRA0); settings: at 0.1 µM
T1 sequence (whole entry): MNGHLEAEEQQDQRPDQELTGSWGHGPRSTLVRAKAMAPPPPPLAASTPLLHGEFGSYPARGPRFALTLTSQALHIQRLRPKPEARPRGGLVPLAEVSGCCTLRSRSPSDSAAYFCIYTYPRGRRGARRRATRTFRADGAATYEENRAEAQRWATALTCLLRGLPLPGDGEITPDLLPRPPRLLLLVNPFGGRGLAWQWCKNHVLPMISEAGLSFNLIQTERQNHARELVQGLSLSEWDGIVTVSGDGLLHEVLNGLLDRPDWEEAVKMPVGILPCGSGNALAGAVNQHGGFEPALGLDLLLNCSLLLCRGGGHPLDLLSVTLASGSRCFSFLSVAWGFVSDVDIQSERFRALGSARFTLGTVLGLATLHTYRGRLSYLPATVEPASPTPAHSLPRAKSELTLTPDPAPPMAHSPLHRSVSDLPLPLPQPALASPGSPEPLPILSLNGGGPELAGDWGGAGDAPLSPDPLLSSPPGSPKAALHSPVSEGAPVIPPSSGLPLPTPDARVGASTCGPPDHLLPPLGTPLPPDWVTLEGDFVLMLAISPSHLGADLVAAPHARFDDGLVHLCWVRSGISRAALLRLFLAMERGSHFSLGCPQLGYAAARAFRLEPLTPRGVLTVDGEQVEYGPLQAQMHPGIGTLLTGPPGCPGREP

[3] = target: T1, Sphingosine kinase 2 (Homo sapiens); settings: at 1 µM
[4] = target: Casein kinase II subunit alpha (Homo sapiens) (UniProt P68400); settings: at 0.1 µM
[5] = target: Casein kinase II subunit alpha (Homo sapiens) (UniProt P68400); settings: at 1 µM
[6] = target: T2, Inhibitor of nuclear factor kappa-B kinase subunit alpha (Homo sapiens) (UniProt O15111); settings: at 0.1 µM
T2 sequence (whole entry): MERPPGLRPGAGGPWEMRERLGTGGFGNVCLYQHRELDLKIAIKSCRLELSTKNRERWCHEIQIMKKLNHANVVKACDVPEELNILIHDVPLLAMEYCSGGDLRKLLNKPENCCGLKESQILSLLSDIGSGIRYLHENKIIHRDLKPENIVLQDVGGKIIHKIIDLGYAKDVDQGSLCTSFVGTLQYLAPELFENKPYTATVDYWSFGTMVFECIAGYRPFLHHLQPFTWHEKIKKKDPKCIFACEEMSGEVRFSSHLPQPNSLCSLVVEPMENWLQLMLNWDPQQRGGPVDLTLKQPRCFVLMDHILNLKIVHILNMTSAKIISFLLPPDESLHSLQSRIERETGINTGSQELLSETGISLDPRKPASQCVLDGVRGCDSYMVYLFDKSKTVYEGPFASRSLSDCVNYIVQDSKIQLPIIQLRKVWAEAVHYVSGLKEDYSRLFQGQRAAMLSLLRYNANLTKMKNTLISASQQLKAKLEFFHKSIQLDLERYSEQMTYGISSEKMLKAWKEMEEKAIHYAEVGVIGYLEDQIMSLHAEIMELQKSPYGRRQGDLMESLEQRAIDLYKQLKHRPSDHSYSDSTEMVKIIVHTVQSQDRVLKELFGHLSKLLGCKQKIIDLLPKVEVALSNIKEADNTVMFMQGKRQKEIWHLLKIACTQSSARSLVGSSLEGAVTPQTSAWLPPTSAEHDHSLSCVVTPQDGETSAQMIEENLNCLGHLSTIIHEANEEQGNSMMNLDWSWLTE

[7] = target: T2, Inhibitor of nuclear factor kappa-B kinase subunit alpha (Homo sapiens); settings: at 1 µM
[8] = target: T3, Inhibitor of nuclear factor kappa-B kinase subunit beta (Homo sapiens) (UniProt O14920); settings: at 0.1 µM
T3 sequence (whole entry): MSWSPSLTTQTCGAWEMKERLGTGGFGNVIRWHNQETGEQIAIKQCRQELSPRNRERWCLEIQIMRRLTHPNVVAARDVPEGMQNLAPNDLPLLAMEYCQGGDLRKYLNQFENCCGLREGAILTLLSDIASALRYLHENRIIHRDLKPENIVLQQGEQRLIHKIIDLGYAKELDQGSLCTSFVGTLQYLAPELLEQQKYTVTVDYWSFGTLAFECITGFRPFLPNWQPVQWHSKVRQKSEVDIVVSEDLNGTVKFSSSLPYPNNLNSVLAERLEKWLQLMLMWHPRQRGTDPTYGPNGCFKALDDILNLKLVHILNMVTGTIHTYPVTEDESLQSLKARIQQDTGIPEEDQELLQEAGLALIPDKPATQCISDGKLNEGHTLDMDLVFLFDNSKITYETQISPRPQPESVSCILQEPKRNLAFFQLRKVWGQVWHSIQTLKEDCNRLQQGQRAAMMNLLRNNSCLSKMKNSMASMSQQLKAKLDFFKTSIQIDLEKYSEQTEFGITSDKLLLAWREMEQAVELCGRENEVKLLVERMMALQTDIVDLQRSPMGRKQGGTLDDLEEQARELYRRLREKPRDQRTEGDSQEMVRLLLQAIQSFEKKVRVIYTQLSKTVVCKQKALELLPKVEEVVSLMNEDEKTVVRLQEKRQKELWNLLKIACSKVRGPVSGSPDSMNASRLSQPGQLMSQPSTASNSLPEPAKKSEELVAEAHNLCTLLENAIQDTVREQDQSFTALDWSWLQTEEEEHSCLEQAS

[9] = target: T3, Inhibitor of nuclear factor kappa-B kinase subunit beta (Homo sapiens); settings: at 1 µM
[10] = target: T4, Inhibitor of nuclear factor kappa-B kinase subunit epsilon (Homo sapiens) (UniProt Q14164); settings: at 0.1 µM
T4 sequence (whole entry): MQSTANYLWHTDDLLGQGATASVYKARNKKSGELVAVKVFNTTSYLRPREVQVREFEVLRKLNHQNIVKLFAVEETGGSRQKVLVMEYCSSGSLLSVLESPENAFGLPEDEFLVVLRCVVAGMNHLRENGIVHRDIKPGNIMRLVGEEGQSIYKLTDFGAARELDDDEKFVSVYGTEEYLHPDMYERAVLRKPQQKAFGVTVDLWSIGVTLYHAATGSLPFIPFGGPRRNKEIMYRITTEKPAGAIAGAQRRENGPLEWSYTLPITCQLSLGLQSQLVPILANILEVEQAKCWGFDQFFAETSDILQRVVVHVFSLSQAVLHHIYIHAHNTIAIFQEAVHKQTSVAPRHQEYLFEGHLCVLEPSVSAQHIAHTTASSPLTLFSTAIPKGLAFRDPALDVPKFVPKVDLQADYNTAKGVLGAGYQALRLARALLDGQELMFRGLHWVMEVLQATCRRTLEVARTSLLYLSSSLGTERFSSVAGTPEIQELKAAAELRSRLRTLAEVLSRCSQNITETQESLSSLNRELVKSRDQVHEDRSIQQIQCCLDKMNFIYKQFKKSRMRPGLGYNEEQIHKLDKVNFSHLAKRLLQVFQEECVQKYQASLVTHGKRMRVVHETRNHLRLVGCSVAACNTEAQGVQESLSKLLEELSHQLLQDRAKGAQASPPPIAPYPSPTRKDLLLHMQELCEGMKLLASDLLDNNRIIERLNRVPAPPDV

[11] = target: T4, Inhibitor of nuclear factor kappa-B kinase subunit epsilon (Homo sapiens); settings: at 1 µM
[12] = target: T5, Serine/threonine-protein kinase Nek1 (Homo sapiens) (UniProt Q96PY6); settings: at 0.1 µM
T5 sequence (whole entry): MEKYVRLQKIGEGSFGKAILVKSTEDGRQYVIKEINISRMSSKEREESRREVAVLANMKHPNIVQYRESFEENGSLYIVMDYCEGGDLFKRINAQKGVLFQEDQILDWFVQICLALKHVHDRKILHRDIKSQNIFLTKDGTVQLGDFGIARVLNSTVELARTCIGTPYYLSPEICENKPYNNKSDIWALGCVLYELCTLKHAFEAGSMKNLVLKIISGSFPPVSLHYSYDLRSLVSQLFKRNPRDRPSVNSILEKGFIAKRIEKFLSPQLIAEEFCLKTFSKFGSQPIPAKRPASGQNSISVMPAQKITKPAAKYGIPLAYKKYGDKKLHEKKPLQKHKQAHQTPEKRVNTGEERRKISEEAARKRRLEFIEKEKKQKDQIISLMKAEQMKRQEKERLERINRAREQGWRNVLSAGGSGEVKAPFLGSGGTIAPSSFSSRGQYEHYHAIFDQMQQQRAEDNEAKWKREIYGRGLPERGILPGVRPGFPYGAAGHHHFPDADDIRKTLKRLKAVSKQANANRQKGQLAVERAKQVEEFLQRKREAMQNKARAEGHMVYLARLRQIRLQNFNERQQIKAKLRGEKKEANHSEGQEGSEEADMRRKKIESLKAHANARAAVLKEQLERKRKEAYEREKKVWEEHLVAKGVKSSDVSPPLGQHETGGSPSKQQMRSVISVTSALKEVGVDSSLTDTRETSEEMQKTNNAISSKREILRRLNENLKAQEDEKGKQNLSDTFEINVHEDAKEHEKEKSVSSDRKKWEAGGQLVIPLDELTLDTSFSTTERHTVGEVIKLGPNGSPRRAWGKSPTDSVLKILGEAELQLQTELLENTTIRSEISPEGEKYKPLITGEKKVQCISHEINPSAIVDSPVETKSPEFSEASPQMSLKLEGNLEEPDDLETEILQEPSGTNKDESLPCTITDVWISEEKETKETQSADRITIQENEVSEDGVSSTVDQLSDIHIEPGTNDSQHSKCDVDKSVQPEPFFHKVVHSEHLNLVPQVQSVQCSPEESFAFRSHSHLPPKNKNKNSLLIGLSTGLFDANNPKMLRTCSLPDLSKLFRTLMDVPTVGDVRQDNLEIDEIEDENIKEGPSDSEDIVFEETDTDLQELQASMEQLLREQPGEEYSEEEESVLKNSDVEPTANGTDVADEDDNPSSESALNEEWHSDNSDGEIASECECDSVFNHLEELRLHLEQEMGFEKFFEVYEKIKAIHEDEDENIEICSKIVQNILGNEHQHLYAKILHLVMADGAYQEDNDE

[13] = target: T5, Serine/threonine-protein kinase Nek1 (Homo sapiens); settings: at 1 µM
[14] = target: T6, Serine/threonine-protein kinase Nek2 (Homo sapiens) (UniProt P51955); settings: at 0.1 µM
T6 sequence (whole entry): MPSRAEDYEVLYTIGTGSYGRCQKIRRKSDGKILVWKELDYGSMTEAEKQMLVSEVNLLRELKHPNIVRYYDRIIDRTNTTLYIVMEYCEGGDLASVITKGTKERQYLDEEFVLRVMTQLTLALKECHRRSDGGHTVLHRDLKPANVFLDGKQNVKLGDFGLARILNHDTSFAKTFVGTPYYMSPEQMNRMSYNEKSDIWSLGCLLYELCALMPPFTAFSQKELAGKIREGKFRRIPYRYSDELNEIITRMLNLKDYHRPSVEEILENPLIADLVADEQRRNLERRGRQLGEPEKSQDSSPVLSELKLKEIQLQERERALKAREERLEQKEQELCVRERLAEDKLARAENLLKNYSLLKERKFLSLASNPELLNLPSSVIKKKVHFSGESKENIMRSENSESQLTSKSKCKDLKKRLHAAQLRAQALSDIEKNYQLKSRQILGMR

[15] = target: T6, Serine/threonine-protein kinase Nek2 (Homo sapiens); settings: at 1 µM
[16] = target: Serine/threonine-protein kinase Nek6 (Homo sapiens) (UniProt Q9HC98); settings: at 0.1 µM
[17] = target: Serine/threonine-protein kinase Nek6 (Homo sapiens) (UniProt Q9HC98); settings: at 1 µM
[18] = target: Serine/threonine-protein kinase Nek7 (Homo sapiens) (UniProt Q8TDX7); settings: at 0.1 µM
[19] = target: Serine/threonine-protein kinase Nek7 (Homo sapiens) (UniProt Q8TDX7); settings: at 1 µM
[20] = target: T7, Serine/threonine-protein kinase Nek9 (Homo sapiens) (UniProt Q8TD19); settings: at 0.1 µM;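 further: reported value is the mean percent inhibition of NEK9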
T7 sequence (whole entry): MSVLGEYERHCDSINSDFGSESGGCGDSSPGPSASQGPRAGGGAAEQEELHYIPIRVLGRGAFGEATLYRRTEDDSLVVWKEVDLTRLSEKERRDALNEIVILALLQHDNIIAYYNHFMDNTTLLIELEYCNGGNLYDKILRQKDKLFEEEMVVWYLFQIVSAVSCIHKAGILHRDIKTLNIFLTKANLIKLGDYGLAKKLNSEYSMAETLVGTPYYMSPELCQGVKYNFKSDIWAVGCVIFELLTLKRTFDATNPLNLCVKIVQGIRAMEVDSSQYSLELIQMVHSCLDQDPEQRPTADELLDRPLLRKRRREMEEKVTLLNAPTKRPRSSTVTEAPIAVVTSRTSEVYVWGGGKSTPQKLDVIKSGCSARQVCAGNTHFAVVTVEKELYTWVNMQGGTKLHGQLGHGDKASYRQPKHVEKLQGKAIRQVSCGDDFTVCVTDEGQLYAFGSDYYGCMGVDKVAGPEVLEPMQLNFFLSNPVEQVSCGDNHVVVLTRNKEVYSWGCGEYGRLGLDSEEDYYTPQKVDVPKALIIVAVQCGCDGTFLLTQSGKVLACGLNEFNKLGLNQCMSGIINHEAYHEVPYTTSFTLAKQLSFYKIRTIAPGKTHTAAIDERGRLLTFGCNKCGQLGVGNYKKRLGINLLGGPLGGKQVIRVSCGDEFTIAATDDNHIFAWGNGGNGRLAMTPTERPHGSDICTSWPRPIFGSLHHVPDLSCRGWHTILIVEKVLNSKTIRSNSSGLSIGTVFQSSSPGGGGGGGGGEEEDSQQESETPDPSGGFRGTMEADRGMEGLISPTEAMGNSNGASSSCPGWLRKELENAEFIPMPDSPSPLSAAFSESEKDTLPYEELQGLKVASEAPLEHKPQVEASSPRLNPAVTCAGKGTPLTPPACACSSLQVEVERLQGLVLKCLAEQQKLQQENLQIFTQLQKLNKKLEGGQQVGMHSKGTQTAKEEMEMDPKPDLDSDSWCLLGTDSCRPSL

Sequence of Serine/threonine-protein kinase Nek6 (Homo sapiens) (Q9HC98 whole entry): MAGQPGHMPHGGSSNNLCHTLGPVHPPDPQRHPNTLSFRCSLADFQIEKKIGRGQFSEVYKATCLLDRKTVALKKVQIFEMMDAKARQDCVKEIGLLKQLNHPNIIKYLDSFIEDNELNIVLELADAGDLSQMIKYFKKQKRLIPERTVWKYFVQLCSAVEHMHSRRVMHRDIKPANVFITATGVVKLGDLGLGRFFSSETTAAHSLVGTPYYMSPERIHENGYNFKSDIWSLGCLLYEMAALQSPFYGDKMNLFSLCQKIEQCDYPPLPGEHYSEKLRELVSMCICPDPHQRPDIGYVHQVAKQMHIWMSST
Sequence of Casein kinase II subunit alpha (Homo sapiens) (P68400 whole entry, looked up): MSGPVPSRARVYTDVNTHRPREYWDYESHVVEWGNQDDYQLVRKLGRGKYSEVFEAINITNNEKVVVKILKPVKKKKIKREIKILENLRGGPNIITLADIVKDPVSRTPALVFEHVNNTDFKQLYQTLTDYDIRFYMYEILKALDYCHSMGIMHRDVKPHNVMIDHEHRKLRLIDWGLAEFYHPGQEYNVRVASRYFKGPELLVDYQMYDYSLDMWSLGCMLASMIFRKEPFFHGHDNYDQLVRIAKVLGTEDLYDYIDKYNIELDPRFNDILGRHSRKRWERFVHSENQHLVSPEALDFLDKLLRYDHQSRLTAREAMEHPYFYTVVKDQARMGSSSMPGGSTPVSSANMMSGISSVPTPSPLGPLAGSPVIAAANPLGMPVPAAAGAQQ
Sequence of Serine/threonine-protein kinase Nek7 (Homo sapiens) (Q8TDX7 whole entry, looked up): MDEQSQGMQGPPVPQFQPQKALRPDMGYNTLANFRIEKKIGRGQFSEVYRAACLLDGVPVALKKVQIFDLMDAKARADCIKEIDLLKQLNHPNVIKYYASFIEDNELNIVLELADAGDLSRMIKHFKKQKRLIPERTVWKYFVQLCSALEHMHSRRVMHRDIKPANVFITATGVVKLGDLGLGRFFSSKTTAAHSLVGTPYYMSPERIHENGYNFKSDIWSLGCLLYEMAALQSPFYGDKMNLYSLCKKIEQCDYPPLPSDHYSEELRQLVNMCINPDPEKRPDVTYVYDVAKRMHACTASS
Sequence of Sphingosine kinase 1 (Homo sapiens) (Q9NYA1 whole entry): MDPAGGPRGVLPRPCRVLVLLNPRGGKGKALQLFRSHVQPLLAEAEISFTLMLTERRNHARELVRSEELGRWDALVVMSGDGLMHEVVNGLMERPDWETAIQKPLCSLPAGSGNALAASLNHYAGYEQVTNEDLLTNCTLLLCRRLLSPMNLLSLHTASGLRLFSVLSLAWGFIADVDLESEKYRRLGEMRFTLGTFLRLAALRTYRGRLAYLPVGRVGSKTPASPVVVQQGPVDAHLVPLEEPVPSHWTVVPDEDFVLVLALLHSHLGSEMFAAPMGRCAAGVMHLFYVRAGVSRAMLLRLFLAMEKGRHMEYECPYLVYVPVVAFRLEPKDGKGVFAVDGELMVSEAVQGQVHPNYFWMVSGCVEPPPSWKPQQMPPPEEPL

With `CS(=O)(=O)Nc1ccc(-c2ccc3c(NC(=O)C4CC4)n[nH]c3c2)cc1` the inhibition [1] was -3.21%, the inhibition [2] was 1.2% and the inhibition [3] was 0%. It also gave an inhibition [4] of 2.09%, an inhibition [5] of 0.41% and an inhibition [6] of 6.65%. It also gave an inhibition [7] of -3.42%, an inhibition [8] of 3.69% and an inhibition [9] of 1.2%. It also gave an inhibition [10] of -0.23%, an inhibition [11] of 2.67% and an inhibition [12] of 1.54%. For the same molecule, the inhibition [13] was -3.13%, the inhibition [14] was 4.81% and the inhibition [15] was 3.7%. The inhibition [16] was 1.17%, the inhibition [17] was -2.29% and the inhibition [18] was 4.35%. For the same molecule, the inhibition [19] was 2.55% and the inhibition [20] was 2.89%.
